The record followed here is PubChem BioAssay AID1347416 (National Center for Advancing Translational Sciences (NCATS), 2020).

Among all 4,100 compounds or so, about 1,600 (39%) were called active. Inconclusive results (about 25%) are left out. Calls come from the whole dose curve; as a rule, active = well fitted inhibition curve with a large enough effect; inconclusive = small, poorly fitted or top-dose-only effect; inactive = no such curve, though single readings can be large or run the other way. The list shows a part of the results.
Potency is the fitted concentration of half-maximal effect.

The nature of this test: qHTS Validation assay for Inhibitors of Plasmodium falciparum Dd2 growth in vitro. Note: nearly all actives have a fitted effect of over 70% in size. To be noted: P. falciparum Dd2 in RBCs, SYBR Green growth, 72 h; series mostly up to 28.7 µM. From the text:
Malaria, a parasitic disease spread to humans through the bite of a Plasmodium infected Anopheles mosquito, continues to be a global health burden affecting millions of people, with an estimated 228 million cases and 405,000 deaths in 2018. Concerns about safety and limitations of current antimalarial treatments strongly emphasize the need to develop new therapeutic options. The scarce number of chemotypes and validated drug targets with efficacy against the liver stage, have hindered development of new antimalarials. To address this, a chemoprophylactic drug discovery effort was conducted through a combined phenotypic high-throughput asexual blood stage and liver stage screen, providing a robust foundation to identify liver-stage active lead chemotypes. Compounds were initially screened against Plasmodium falciparum Dd2 strain parasites using a in vitro SYBRGreen-1 based 72 hr proliferation assay to identify novel chemotypes to advance to liver stage assays. NIH/NCATS Early Translation Branch Assay Submitter (PI): Anton Simeonov Ph.D.
[…] Assay Protocol: PROTOCOL TABLE (as described by Inglese et al., 2007) SEQUENCE No. (e.g., 1, 2, 3, etc.); PARAMETER (e.g., Cells, Incubation, Reagent, etc.); VALUE; DESCRIPTION SEQUENCE, Parameter, Description 1; Reagent; 3 uL complete malaria growth medium, 1536 TC treated Black clear bottom plate 2; Controls; 23 nL positive control artesunate (300 nM final) to column 1; Neutral control DMSO to columns 2-4 3; Compound; 23 nL of compounds in dose response concentration (29 uM to 0.5 nM final) 4; Reagent; 5 uL malaria infected red blood cells (2.5% hematocrit final, 0.3% parasitemia 5; Time; 72 hours at 37C (5% O2, 5% CO2, 90% N2; 95% Rh) 6; Reagent; 2 uL lysis buffer/SYBRGreen-1, 25 sec shake immediately following dispense 7; Time; ~16 hours at 37C (5% O2, 5% CO2, 90% N2; 95% Rh) 8; Detector; EnVision (PerkinElmer) bottom read at 485/14nm excitation and 535/25 nm emission NOTES (numbers refer to sequence above): 1; Complete Malaria Growth Media: 1X RPMI-1640 w/L-glutamine, 5.5g/L Albumax II, 367 uM Hypoxanthine, 25 mM HEPES, 0.25% Sodium Bicarbonate, 35 uM Gentamicin sulfate 2; Controls were added using the Kalypsis Pintool (Wako USA) equipped with 1536 pinhead 3; Compounds were added in a 7-point, titration with a high final concentration of 29 uM by Pintool from seven inter-plate titrations of library plates and two DMSO control plates at the beginning and end (see Yasgar et al., 2008). 4; Red blood cells infected with Plasmodium falciparum Dd2 parasites were used. 6; Lysis buffer: 20 mM Tris-HCl, 10 mM EDTA, 0.16% Saponin, 1.6% Triton-X, 10X SYBR Green. REFERENCE: Inglese J, Shamu CE, Guy RK. 2007. Reporting data from high-throughput screening of small-molecule libraries. Nat Chem Biol. doi:10.1038/nchembio0807-438 Yasgar A, Shinn P, Jadhav A, Auld D, Michael S, Zheng W, Austin CP, Inglese J, Simeonov A. 2008. Compound Management for Quantitative High-Throughput Screening. J Lab Autom 13:79-89. doi:10.1016/j.jala.2007.12.004
On the technique in general: In qHTS, concentration-response curves come from the screen itself.
Consider `CN1CCN(C[C@H]2CN3CC[C@H]2C[C@@H]3CNS(=O)(=O)c2ccccc2)CC1`, for which the Potency result is “inactive”.
Consider `O[C@H]1[C@H](NCC2CCCC2)[C@@H](c2ccccc2)C[C@H]1O`, for which the Potency is 6.11 µM (active).
The value for `CC(C)N1CC=C(c2c[nH]c3ccccc23)CC1` was 10.6 µM (active); that for `CCC(CC)c1cc([C@H]2CN3CC[C@H]2C[C@@H]3COC(=O)Nc2ccc(C(C)(C)C)cc2)nc(-c2ccncc2)n1` was 2.11 µM (active).
As for `Cn1nccc1CN1CCC2(CC1)C(=O)Nc1ccccc12`, the entry is “inactive”; as for `COC(=O)C1=C(c2ccc(OC)c(OC)c2)C[C@@H]2CC[C@H]1N2C(=O)NCc1cccc2ccccc12`, 3.35 µM (active).
As to `CN1Cc2ccccc2-n2ccnc2C12CCN(C(=O)c1cccc(C(F)(F)F)c1)CC2`, the Potency entry is “inactive”.
As for `COc1ccc2ccc(O)c(CN3CC=C(c4ccccc4)CC3)c2c1`, the figure is 8.41 µM (active); as for `COc1cc2c(cc1OCc1ccccc1)NC(=O)C21CCN(c2ccccn2)CC1`, 15.3 µM (active).
For the molecule `COc1cc2c(cc1OCC1CC1)NC(=O)C21CCN(c2nccs2)CC1`, the Potency was 21.7 µM (active).
As for `CCCCCSc1cc(O)c(C(CNC)C(C)C)cc1OC` (centres undefined), the figure is 0.168 µM (active).
As to `CC(C)[C@@]1(NC(=O)[C@@H]2C[C@@H]3c4cccc5[nH]cc(c45)C[C@H]3N(C)C2)O[C@@]2(O)[C@@H]3CCCN3C(=O)[C@H](Cc3ccccc3)N2C1=O`, the Potency was 2.37 µM (active).
As for `Oc1c(Br)cc(Br)cc1CN1CCN(Cc2ccccc2)CC1`, the figure is 1.06 µM (active); as for `COc1cccc([C@@H]2CCN(Cc3[nH]c4ccccc4c3C)C[C@H]2O)c1`, 1.5 µM (active); as for `COc1ccc(CN2CCCC(C(=O)c3ccc(Cl)cc3)C2)c(O)c1` (centres undefined), 0.531 µM (active).
The value for `Cc1ccc(S(=O)(=O)NC[C@H]2C[C@@H]3CCN2C[C@@H]3CN2CCc3ccccc32)cc1` was 13.7 µM (active); that for `O=C1NC2(CCCN(Cc3ccccn3)C2)COc2ccccc21` (centres undefined) was 4.85 µM (active).
As for `CCC(CC)c1cc([C@H]2CN3CC[C@H]2C[C@@H]3CNC(=O)NCc2ccccc2)nc(-c2ccncc2)n1`, the figure is 4.22 µM (active); as for `Cn1nc(C2CCCCC2)cc1[C@H]1CN2CC[C@H]1C[C@@H]2CNC(=O)c1cccs1`, 13.7 µM (active); as for `COC1C(=O)N(c2cccc(F)c2)C12CCNCC2` (centres undefined), 10.6 µM (active).
As to `CCN1CC=C(c2c[nH]c3ccccc23)CC1`, the Potency is 4.22 µM (active).
The value for `Cc1nc(-c2ccco2)cc([C@H]2CN3CC[C@H]2C[C@@H]3CNCc2ccccc2)n1` was 4.33 µM (active).
The value for `CC(C)CCNC(=O)c1cc(C(=O)c2cc(Br)ccc2O)cn(CCC(C)C)c1=O` was 0.944 µM (active); that for `COc1cc2c(cc1OCC1CC1)NC(=O)C21CCN(C(=O)c2cccnc2)CC1` was “inactive”; that for `CCC(CC)c1cc([C@H]2CN3CC[C@H]2C[C@@H]3CNC(C)=O)nc(-c2ccncc2)n1` was 15.3 µM (active).
As to `C#C[C@H]1CN2CC[C@H]1C[C@@H]2CNCc1ccc(F)c(F)c1`, the Potency was 13.7 µM (active).
The value for `O=C(c1cc(C(=O)NCc2ccccc2)c(=O)n(Cc2ccccc2)c1)c1cc(Br)ccc1O` was 4.73 µM (active); that for `CCC(CC)c1cc([C@H]2CN3CC[C@H]2C[C@@H]3CNC(=O)COc2ccccc2)nc(-c2ccncc2)n1` was 1.5 µM (active); that for `CCc1ccc(CN2CCN(Cc3cc(Br)ccc3O)CC2)cc1` was 2.11 µM (active).
The value for `CCC(CC)c1cc([C@H]2CN3CC[C@H]2C[C@@H]3CNC(=O)c2ccccc2)nc(-c2ccncc2)n1` was 10.6 µM (active).
The value for `CCN1CCN(Cc2cc(Br)cc(Br)c2O)CC1` was 7.5 µM (active); that for `COc1ccc(NC(=O)OC[C@H]2C[C@@H]3CCN2C[C@@H]3c2cc(C3CCCC3)nc(-c3ccncc3)n2)cc1` was 4.22 µM (active); that for `Cc1nc(-c2ccccc2)cc([C@H]2CN3CC[C@H]2C[C@@H]3CN(Cc2ccco2)Cc2ccco2)n1` was 2.99 µM (active).
For the molecule `COc1cc2c(cc1Oc1ccccc1)NC(=O)C21CCN(C(=O)c2ccccc2)CC1`, the Potency result is “inactive”.
As for `CCCCn1c(NS(=O)(=O)c2ccccc2)c(C(=O)OCC)c2nc3ccccc3nc21`, the figure is 10.6 µM (active); as for `COc1cc2c(cc1Oc1ccccc1)NC(=O)C21CCN(c2cnccn2)CC1`, 2.17 µM (active).
With `CCC(CC)c1cc([C@H]2CN3CC[C@H]2C[C@@H]3CNC(=O)c2ccc(C)cc2)nc(-c2ccncc2)n1`, the Potency was 10.6 µM (active).
Consider `Oc1ccc(Br)cc1CN1CCN(c2ccccc2)CC1`, for which the Potency was 2.11 µM (active).
Consider `CCC1(OC(=O)CN)C(=O)OCc2c1cc1n(c2=O)Cc2cc3ccccc3nc2-1` (centres undefined), for which the Potency is 6.68 µM (active).
As for `CNC(=O)Oc1cccc(-c2cn3cc(OC(=O)NC)ccc3n2)c1`, the entry is “inactive”; as for `COc1ccccc1N1CCN(Cc2cc(C)c(C)cc2O)CC1`, 0.376 µM (active); as for `Cc1nc2c(=O)n(C)c(=O)nc-2n(C)n1`, 0.422 µM (active).
The value for `C[n+]1c2ccccc2nc2ccc(NCCO)cc21` was 1.19 µM (active).
As for `COc1ccc(-c2cn(C[C@H]3C[C@@H]4CCN3C[C@@H]4C(=O)NCc3ccccc3)nn2)cc1`, the entry is “inactive”; as for `C=CC1CN2CCC1CC2C(OC(C)=O)c1ccnc2ccc(OC)cc12` (centres undefined), 1.68 µM (active).
As for `COc1cccc(CC(=O)N2[C@H]3CC[C@@H]2c2cnc(-c4ccc(F)cc4)nc2C3)c1`, the Potency entry is “inactive”.
The value for `C[n+]1c(-c2ccccc2)cc(-c2ccc(Cl)cc2)cc1-c1ccccc1` was 6.68 µM (active); that for `O=C(NC[C@H]1C[C@@H]2CCN1C[C@@H]2CN1CCC(Cc2ccccc2)CC1)c1ccccc1` was 7.69 µM (active).
As for `CCOc1c(Cl)cc(CNC(C)C(O)c2ccccc2)cc1OC` (centres undefined), the figure is 6.68 µM (active).
